5 compounds from PubChem BioAssay can be followed below.

A short description of assay [1]: Wnt pathway potentiators raising nuclear beta-catenin – imaging, WNT3A-conditioned medium, mouse C2C12, NPC library, primary screen (AID 1117326; in the data active = nuclear beta-catenin stimulation mostly above about 4.2%, no sharp cut-off; inactive = mostly below about 10%). The following applies: stronger effect = higher value.
A short description of assay [2]: stimulators of insulin release from INS-1E, primary screen, cell-based, 5 mM glucose, NPC library (AID 1117329;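 active = compound raises insulin release from rat beta cells at 5 mM glucose, no numeric limit stated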). The following applies: rat INS-1E insulin secretion, at 10 µM, stronger effect = higher value.
Assay [3] is described as follows: growth inhibition of GSK3B-pretreated HCT116 cells – cell-based, CellTiter-Glo, 0.2 to 20 µM (AID 1117336;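 active = compounds lowering colon cancer cell viability after pretreatment blocking the GSK3B kinase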). Conditions: HCT116 viability after GSK3B inhibitor, at 20 µM, stronger effect = higher value. For orientation: ATP-based viability assays read luminescence as a measure of living cells.
Assay [4] in a line: inhibition of endothelial tube formation, primary screen, imaging, VEGF stimulated, CD31 staining, tube area, NPC library (AID 1117340;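 active = compound that reduces growth-factor-driven endothelial tube area in a mixed cell culture, no cutoff stated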). Conditions: VEGF-stimulated ADSC/ECFC co-culture, at 10 µM, stronger effect = higher value.
The nature of assay [5]: GLP1 release stimulators, primary, NCI-H716, NPC library (AID 1117341;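 active = compound raises GLP1 secretion from the human gut endocrine cells, with no numeric limit stated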). Conditions: NCI-H716 cells, at 10 µM, stronger effect = higher value.
The nature of assay [6]: HCT116 colon cancer cell growth inhibition, primary screen, CellTiter-Glo luminescence, NPC library (AID 1117342;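 active = compounds that lower survival of HCT116 colon cancer cells in the luminescence readout, no numeric limit stated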). The following applies: at 20 µM (top of the series).
A short description of assay [7]: reduced SW480 viability measured with CellTiter-Glo, NPC library, primary (AID 1117343;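 active = compounds that lower viability of the colon cancer cells in the luminescence readout, with no numeric limit stated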). Conditions: CellTiter-Glo luminescence; at 20 µM (top of the series) unless noted.
Assay [8] can be described thus: NPC library primary testing for decreased DLD-1 cell viability via CellTiter-Glo (AID 1117346;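 active = compounds that lower survival of DLD-1 colon cancer cells in the luminescence readout, no cutoff given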). The following applies: DLD-1 viability, CellTiter-Glo luminescence; at 20 µM (top of the series).
The nature of assay [9]: viability loss with induced miR-34 in A549 – imaging, A549 dox-inducible miR-34, nuclei and caspase counts, primary screen (AID 1347080). Conditions: A549 miR-34 inducible, Hoechst nuclei count, 48 h.
The nature of assay [10]: MELAS cybrid and Rieske KO viability enhancers – cell-based, MELAS cybrids, Rieske KO mouse fibroblasts, CellTiter-Glo, primary screen (AID 1508586;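 active = mean z-score across replicates of 1.96 or higher in either the MELAS or the Rieske mutant cell line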;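 note: z relative to plate mean and SD of compound and empty wells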). Conditions: low glucose.
Assay [11] is described as follows: galactose survival enhancers in mitochondrial complex I cybrids – cell-based, galactose medium, ATP luminescence, primary screen (AID 1645843;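 active = z-score of at least 1.8 in each of two replicates, scored against plate mean and spread of sample wells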;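 note: positive z means more ATP and so rescue of galactose-driven cybrid death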). Conditions: complex I mutant cybrid cells, 72 h, stronger effect = higher value.
Assay [12] concerns the target NAD(+) hydrolase SARM1 (Homo sapiens) (UniProt Q6SZW1). Briefly: blocking NAD cleavage by SARM1 SAM-TIR – cell lysate, NAD-Glo luminescence (AID 1508614;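 active = compound whose remaining NAD level is above about 45 nM, limit read from the data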;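 note: higher remaining NAD means stronger inhibition of SARM1 NADase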). Conditions: SAM-TIR HEK293T lysate NADase, at 1 µM, stronger effect = higher value.
Assay [13] is described as follows: P. berghei load reduction in hepatocytes – cell-based, HepG2, luciferase luminescence, HepG2 viability, primary screen (AID 624349; in the data active = parasite load remaining mostly below about 12%, no sharp cut-off; inactive = mostly above about 10%;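 note: 100% = mean of DMSO negative control wells on the same plate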). Conditions: P. berghei liver stage in HepG2, luciferase luminescence, concentration not given here; parasite load remaining: stronger effect = lower value; viability: measured here: HepG2 viability without parasites.
Assay [14] is described as follows: compounds altering viability of human ES cells (AID 493140; call rule not given here;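 note: cells exposed to compounds for four days before counting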). Conditions: human embryonic stem cell survival screen; stronger effect = higher value.
Assay [15] deals with Mitogen-activated protein kinase 7 (Homo sapiens) (UniProt Q13164). Briefly: Gal4-ERK5 driven luciferase induction – cell-based, HTS, primary screen (AID 1508626;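 active = luciferase signal above three times the same-plate solvent-only control wells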;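 note: luciferase driven by Gal4-ERK5 fusion binding five Gal4 sites before minimal TATA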). The following applies: HeLa Gal4-ERK5 transactivation, 18 h, at 5 µM, stronger effect = higher value.
Assay [16] concerns the target ATP-dependent translocase ABCB1 (Homo sapiens) (UniProt P08183). Kind of assay: P-glycoprotein substrate transport blockade – cell-based (AID 377; in the data active = fluorescence slope change above about 50%). Conditions: MDR1-expressing cells, fluorescent substrate accumulation slope; stronger effect = higher value; concentration not given here.
[17] abbreviates: stronger effect = lower value, cell number ratio, induced over uninduced.
[18] abbreviates: measured here: relative caspase fold change +Dox/-Dox.
Where [19] appears, read: measured here: total cells with miR-34 induction, stronger effect = lower value.
The mark [20] stands for this setting: measured here: total cells without miR-34 induction.
Setting [21] is: MELAS cybrid survival, CellTiter-Glo 48 h, stronger effect = higher value.
[22] abbreviates: Rieske KO mouse fibroblast survival, CellTiter-Glo 72 h.

Values joined by “and” are separate entries in the source; they are usually repeats but may differ in a detail not shown here. Equal entries are not always repeated. Inconclusive results are not listed. Active and inactive are the calls of the source.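 Rule for the calls, unless noted: active = compounds whose cell count with miR-34 switched on is under 0.7 times the count with it off; inactive = the rest.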

NAD(+) hydrolase SARM1 (Homo sapiens), sequence (Q6SZW1 whole entry, looked up): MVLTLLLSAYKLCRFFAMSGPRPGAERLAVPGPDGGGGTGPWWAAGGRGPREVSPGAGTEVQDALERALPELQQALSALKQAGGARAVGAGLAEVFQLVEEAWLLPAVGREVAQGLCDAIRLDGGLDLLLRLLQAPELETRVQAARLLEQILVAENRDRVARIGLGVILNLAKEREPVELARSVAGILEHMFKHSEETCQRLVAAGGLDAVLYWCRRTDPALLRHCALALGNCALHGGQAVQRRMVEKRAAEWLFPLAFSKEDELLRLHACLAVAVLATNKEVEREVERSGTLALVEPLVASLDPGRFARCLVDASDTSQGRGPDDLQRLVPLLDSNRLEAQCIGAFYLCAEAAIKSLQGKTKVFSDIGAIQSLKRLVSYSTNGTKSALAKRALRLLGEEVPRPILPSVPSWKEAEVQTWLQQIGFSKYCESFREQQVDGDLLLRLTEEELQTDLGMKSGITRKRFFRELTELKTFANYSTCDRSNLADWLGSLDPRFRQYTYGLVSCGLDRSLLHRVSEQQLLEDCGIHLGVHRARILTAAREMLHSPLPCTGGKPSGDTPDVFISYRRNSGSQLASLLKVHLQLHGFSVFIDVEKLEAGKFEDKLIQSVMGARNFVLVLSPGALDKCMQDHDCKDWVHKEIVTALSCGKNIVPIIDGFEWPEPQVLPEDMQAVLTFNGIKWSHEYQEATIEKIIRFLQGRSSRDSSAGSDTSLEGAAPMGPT
Mitogen-activated protein kinase 7 (Homo sapiens), sequence (Q13164 whole entry, looked up, the tested form may be a part): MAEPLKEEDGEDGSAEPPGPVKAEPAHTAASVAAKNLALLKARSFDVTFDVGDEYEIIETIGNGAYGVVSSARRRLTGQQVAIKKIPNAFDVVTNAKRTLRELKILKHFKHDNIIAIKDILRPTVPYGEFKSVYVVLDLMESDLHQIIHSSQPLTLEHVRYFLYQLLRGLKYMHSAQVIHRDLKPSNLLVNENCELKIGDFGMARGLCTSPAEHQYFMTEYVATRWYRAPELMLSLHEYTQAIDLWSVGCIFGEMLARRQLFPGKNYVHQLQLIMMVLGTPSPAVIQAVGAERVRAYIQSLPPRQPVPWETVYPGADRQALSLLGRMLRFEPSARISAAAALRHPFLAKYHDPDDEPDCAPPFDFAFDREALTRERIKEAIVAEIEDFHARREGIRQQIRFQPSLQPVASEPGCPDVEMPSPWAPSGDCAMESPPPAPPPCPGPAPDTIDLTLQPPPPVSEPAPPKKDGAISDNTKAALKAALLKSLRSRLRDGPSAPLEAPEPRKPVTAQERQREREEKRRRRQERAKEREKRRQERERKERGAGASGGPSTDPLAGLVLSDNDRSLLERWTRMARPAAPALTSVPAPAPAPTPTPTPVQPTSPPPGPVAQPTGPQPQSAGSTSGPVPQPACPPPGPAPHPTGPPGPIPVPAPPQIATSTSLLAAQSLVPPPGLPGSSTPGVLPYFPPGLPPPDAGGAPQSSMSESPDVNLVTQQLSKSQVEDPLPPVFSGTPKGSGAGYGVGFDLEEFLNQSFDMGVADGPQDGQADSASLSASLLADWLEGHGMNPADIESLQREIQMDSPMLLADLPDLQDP
ATP-dependent translocase ABCB1 (Homo sapiens), sequence (P08183 whole entry, looked up): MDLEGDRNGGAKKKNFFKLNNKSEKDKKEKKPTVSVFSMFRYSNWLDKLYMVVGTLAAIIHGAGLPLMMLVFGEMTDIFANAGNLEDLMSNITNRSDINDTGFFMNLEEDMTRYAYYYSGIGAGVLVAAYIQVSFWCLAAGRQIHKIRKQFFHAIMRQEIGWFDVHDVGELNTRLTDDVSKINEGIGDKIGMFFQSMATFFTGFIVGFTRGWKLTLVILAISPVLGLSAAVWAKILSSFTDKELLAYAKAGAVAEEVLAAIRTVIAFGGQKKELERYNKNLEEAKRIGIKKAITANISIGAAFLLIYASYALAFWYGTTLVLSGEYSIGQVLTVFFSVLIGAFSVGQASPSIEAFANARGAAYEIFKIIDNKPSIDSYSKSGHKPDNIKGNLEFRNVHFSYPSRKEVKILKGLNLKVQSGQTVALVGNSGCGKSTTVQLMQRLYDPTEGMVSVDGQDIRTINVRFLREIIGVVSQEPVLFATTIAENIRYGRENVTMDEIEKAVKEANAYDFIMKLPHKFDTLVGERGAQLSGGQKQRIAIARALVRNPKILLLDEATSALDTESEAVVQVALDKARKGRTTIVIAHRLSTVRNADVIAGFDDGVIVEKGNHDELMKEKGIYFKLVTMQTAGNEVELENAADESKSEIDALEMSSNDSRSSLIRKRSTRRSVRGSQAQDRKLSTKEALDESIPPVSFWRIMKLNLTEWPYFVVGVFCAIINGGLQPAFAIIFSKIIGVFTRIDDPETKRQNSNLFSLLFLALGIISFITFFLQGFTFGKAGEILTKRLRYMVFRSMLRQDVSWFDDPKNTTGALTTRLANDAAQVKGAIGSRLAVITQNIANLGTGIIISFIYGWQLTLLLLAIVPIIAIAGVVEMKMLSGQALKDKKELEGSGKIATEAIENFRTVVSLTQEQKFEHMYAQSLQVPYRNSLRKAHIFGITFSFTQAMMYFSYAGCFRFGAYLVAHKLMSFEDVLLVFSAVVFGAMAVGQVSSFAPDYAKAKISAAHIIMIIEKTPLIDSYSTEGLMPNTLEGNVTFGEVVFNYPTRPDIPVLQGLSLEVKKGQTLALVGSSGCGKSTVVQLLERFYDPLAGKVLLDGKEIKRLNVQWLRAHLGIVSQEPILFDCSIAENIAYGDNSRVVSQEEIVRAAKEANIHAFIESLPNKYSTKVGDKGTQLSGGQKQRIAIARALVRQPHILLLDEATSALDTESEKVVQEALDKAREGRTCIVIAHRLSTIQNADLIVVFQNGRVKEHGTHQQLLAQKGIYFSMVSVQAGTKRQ

Turning to `Cc1ccc(Cl)c(OCC(O)CNC(C)(C)C)c1` (centres undefined), the nuclear beta-catenin stimulation is 0.2% (inactive) in assay [1] (at 10 µM) and 0.1% in assay [1] (stimulation, at 2 µM). In assay [2], the insulin secretion stimulation was 1% (inactive). The viability decrease in assay [3] was -43.6% (inactive). The tube area decrease in assay [4] is -6.8% (inactive). The GLP1 secretion stimulation in [5] is 0% (inactive). Besides, the inhibition of viability in assay [6] is -1.43% (inactive). For the same compound, the figures for the viability decrease (inhibition) in assay [7] and in [8] were -8.9% (inactive) and -15.9% (inactive), respectively. The figures for the fold change in [9] (setting [17]) and in [9] (setting [18]) were 0.861 (inactive) and 0.19, respectively. The cell count in assay [9] (setting [19]) was 8600; in [9] (setting [20]), 9990. Further, the figures for the z-score in assay [10] (setting [21]), in [10] (setting [22]) and in assay [11] were 0.548 (inactive), -0.195 and 0.405 (inactive), respectively.
For `Cc1ccc(Nc2c(F)cccc2Cl)c(CC(=O)O)c1`, the nuclear beta-catenin stimulation in [1] (at 10 µM) is 1% (inactive); in assay [1] (stimulation, at 2 µM), 3.4%. Also, the insulin secretion stimulation in assay [2] is -0.3% (inactive). In addition, in [3], the viability decrease was 0.4% (inactive). For the same compound, the tube area decrease in assay [4] was -20.6% (active). Further, in assay [5], the GLP1 secretion stimulation was 3.1% (inactive). Besides, in assay [6], the inhibition of viability is -25.8% (inactive). For the same compound, the viability decrease (inhibition) in assay [7] was -2.2% (inactive); in assay [8], -9.1% (inactive). In addition, the fold change was 0.931 (inactive) in [9] (setting [17]); 0.932 and 0.672 in [9] (setting [18]). Moreover, the cell count in assay [9] (setting [19]) was 8200 and 8630; in [9] (setting [20]) it was 8810 and 9270. Moreover, the z-score in assay [10] (setting [21]) was -0.194 (inactive); in [10] (setting [22]) it was 0.00857. In [12], the remaining NAD was 10 nM (inactive).
With `CCOc1ccccc1OCCN[C@H](C)Cc1ccc(OC)c(S(N)(=O)=O)c1`, the parasite load remaining in assay [13] is 30.6% (inactive). Moreover, the viability in assay [13] amounted to 71%. Further, the nuclear beta-catenin stimulation in assay [1] (at 10 µM) was 0.2% (inactive); in assay [1] (stimulation, at 2 µM), 3%. For the same compound, the insulin secretion stimulation in assay [2] is 1.6% (inactive). The viability decrease in [3] was 4.2% (inactive). Besides, the tube area decrease in assay [4] is -2.4% (inactive). In addition, the GLP1 secretion stimulation in assay [5] is 2.3% (inactive). The inhibition of viability in assay [6] is 4.1% (inactive). The viability decrease (inhibition) in [7] was 6.6% (inactive); in [8], 5.8% (inactive). Also, the fold change in assay [9] (setting [17]) is 0.868 (inactive); in assay [9] (setting [18]), 1.51. Moreover, the cell count stood at 9140 in [9] (setting [19]) and 10500 in [9] (setting [20]). The z-score in assay [10] (setting [21]) was -0.622 (inactive); in assay [10] (setting [22]), -1.24; in assay [11] it was -0.32 (inactive). Further, the remaining NAD in assay [12] was 10 nM (inactive).
`CC(C)(C)NC[C@H](O)COc1cccc2c1CCCC2=O`: the survival in assay [14] was 3.08 (inactive). Also, in assay [13], the parasite load remaining is 68.1% (inactive). The viability in assay [13] was 89.1%. In addition, the nuclear beta-catenin stimulation was 0% (inactive) in assay [1] (at 10 µM) and 0.3% in assay [1] (stimulation, at 2 µM). In addition, in assay [2], the insulin secretion stimulation was 3.7% (inactive). Also, the viability decrease in assay [3] was 17.1% (inactive). The tube area decrease in assay [4] was 1% (inactive). In assay [5], the GLP1 secretion stimulation was 8.6% (inactive). Further, in [6], the inhibition of viability was 13.8% (inactive). Moreover, the viability decrease (inhibition) in assay [7] is -11.3% (inactive); in [8], 2.7% (inactive). In addition, the fold change in assay [9] (setting [17]) is 0.883 (inactive); in [9] (setting [18]), 1.03. The results for the cell count in [9] (setting [19]) and in assay [9] (setting [20]) were 9340 and 10600, respectively. Moreover, the z-score in assay [10] (setting [21]) was 0.581 (inactive); in assay [10] (setting [22]), 0.045. Further, the remaining NAD in assay [12] is 10 nM (inactive). For the same compound, the luciferase signal in assay [15] was 88 AU (inactive).
As for `C1CCN2C[C@@H]3C[C@@H](CN4CCCC[C@@H]34)[C@H]2C1`, the fluorescence slope change in assay [16] was 10.6% (inactive). Further, the parasite load remaining in [13] is 47.2% (inactive). In addition, the viability in assay [13] is 113%. In addition, the nuclear beta-catenin stimulation in assay [1] (at 10 µM) is -0.4% (inactive); in [1] (stimulation, at 2 µM), -0.5%. Moreover, the insulin secretion stimulation in assay [2] is 15.2% (inactive). Besides, the viability decrease in assay [3] was 5.9% (inactive). In addition, the tube area decrease in assay [4] was -8.8% (inactive). For the same compound, the GLP1 secretion stimulation in assay [5] is 1.2% (inactive). In assay [6], the inhibition of viability was 22.6% (inactive). Besides, the values for the viability decrease (inhibition) in [7] and in assay [8] were 3.2% (inactive) and 4.2% (inactive), respectively. For the same compound, the fold change is 0.853 (inactive) in assay [9] (setting [17]) and 1.2 in assay [9] (setting [18]). The cell count in [9] (setting [19]) worked out at 8930; in [9] (setting [20]), 10500. The remaining NAD in assay [12] was 10 nM (inactive). In addition, in assay [15], the luciferase signal is 60 AU (inactive).

As a reminder, the viability is a read-out of living cells in per cent, often relative to untreated cells.
